# In PubChem BioAssay (EPA / NIEHS):
# Active and inactive are the calls of the source. The calls were made as follows: active = hit-call score of the fitted dose curve at least 0.9, where 1 is the maximum; inactive = score below 0.9.
# How the values were obtained:
# [1] = CEETOX_H295R_DOC: CeeTox H295R High-throughput Steroidogenesis Assay for DOC (AID 2283439); settings: actives raise or lower the signal
# In short: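 11-Deoxycorticosterone quantified in medium by MTBE extraction and HPLC-MS/MS after 48 h chemical exposure (0.1% DMSO) of forskolin-primed (10 uM, 48 h) H295R cells. Same-well MTT viability; data fitted bidirectionally against DMSO.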
# [2] = CEETOX_H295R_ESTRADIOL: CeeTox H295R High-throughput Steroidogenesis Assay for Estradiol (AID 2283440); settings: actives raise or lower the signal;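 also: estradiol secreted into medium quantified by LC-MS/MS after dansyl derivatisation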
# In short: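 Readout is estradiol in conditioned medium, quantified by reverse-phase HPLC-MS/MS against a 7-point standard curve. Cells: H295R, forskolin-stimulated, then dosed 48 h in 0.1% DMSO; activity fitted in both directions relative to DMSO.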
# [3] = CEETOX_H295R_ESTRONE: CeeTox H295R High-throughput Steroidogenesis Assay for Estrone (AID 2283441); settings: actives raise or lower the signal
# In short: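 Estrone secreted into medium quantified by LC-MS/MS after dansyl chloride derivatization, following 48 h chemical exposure (0.1% DMSO final) of forskolin-prestimulated (10 uM, 48 h) H295R cells; gain or loss fitted against DMSO; MTT viability in same wells.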
# [4] = CEETOX_H295R_PROG: CeeTox H295R High-throughput Steroidogenesis Assay for Progesterone (PROG) (AID 2283442); settings: actives raise or lower the signal;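 as to AC50: human H295R adrenal cells primed with 10 µM forskolin before dosing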
# In short: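 Measured analyte is progesterone secreted by H295R cells at 48 h of chemical treatment, following 10 uM forskolin priming. Quantitation used HPLC-MS/MS against a 7-point standard curve; cytotoxicity was checked by MTT absorbance.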
# [5] = read-out: Tumor necrosis factor receptor superfamily member 6 (Homo sapiens) (UniProt P25445); assay: LTEA_HepaRG_FAS: Life Technologies and Expression Analysis (LTEA) Assay for Fas cell surface death receptor (FAS) using HepaRG (AID 2283447); settings: mRNA level, 48 h; actives raise or lower the signal
# In short: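 Differentiated human HepaRG cells, pre-cultured 48 h, were exposed in duplicate for 48 h to 8-point half-log concentrations (top 100 uM, 0.5% DMSO) in serum-free induction medium; FAS mRNA measured by qRT-PCR, normalized to ACTB/GAPDH/POLR2A, bidirectional fit versus DMSO.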
# [6] = read-out: Fatty acid synthase (Homo sapiens) (UniProt P49327); assay: LTEA_HepaRG_FASN: Life Technologies and Expression Analysis (LTEA) Assay for Fatty Acid Synthase (FASN) using HepaRG (AID 2283448); settings: mRNA level, 48 h; actives raise or lower the signal
# In short: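 FASN transcript measured by TaqMan qRT-PCR, normalised to three housekeeping genes, after 48 h chemical exposure of HepaRG cells. Eight-point half-log series from 100 uM in 0.5% DMSO, duplicates; gain or loss fitted against vehicle.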
# [7] = read-out: Cyclin Dependent Kinase Inhibitor 1A (CDKN1A), CDKN1A (gene 1026); assay: LTEA_HepaRG_CDKN1A: Life Technologies and Expression Analysis (LTEA) Assay for Cyclin Dependent Kinase Inhibitor 1A (CDKN1A) using HepaRG (AID 2283450); settings: mRNA level, 48 h; actives raise or lower the signal
# In short: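 Gain or loss of CDKN1A transcript is scored by bidirectional fitting against 0.5% DMSO vehicle. Human HepaRG cultures receive chemicals for 48 h across an 8-point series peaking at 100 uM; expression comes from qRT-PCR.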
# [8] = read-out: Cyclin D1 (CCND1), CCND1 (gene 595); assay: LTEA_HepaRG_CCND1: Life Technologies and Expression Analysis (LTEA) Assay for Cyclin D1 (CCND1) using HepaRG (AID 2283451); settings: mRNA level, 48 h; actives raise or lower the signal;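 as to AC50: TaqMan qRT-PCR transcript level normalised to ACTB GAPDH and POLR2A housekeeping genes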
# In short: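 Expression change is measured by qRT-PCR in HepaRG cells after 48 h treatment across eight concentrations topping at 100 uM, with duplicate wells and DMSO (0.5%) serving as baseline for bidirectional fitting.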
# [9] = read-out: catalase (CAT), CAT (gene 847); assay: LTEA_HepaRG_CAT: Life Technologies and Expression Analysis (LTEA) Assay for catalase (CAT) using HepaRG (AID 2283452); settings: mRNA level, 48 h; actives raise or lower the signal
# In short: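 Differentiated HepaRG cells in serum-free induction medium were dosed 48 h in duplicate, eight half-log concentrations from 100 uM in 0.5% DMSO. Transcript measured by TaqMan qRT-PCR, normalised to ACTB/GAPDH/POLR2A, fitted bidirectionally against DMSO.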
# [10] = read-out: flavin-containing dimethylaniline monooxygenases 3 (FMO3), FMO3 (gene 2328); assay: LTEA_HepaRG_FMO3: Life Technologies and Expression Analysis (LTEA) Assay for flavin-containing dimethylaniline monooxygenases 3 (FMO3) using HepaRG (AID 2283453); settings: mRNA level, 48 h; actives raise or lower the signal;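 as to AC50: FMO3 transcript by TaqMan qRT-PCR normalized to ACTB GAPDH and POLR2A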
# In short: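 FMO3 transcript quantified by TaqMan qRT-PCR against three housekeeping genes after 48 h chemical exposure of HepaRG cells. Eight-point half-log series, top 100 uM, 0.5% DMSO vehicle; phenobarbital 1mM induction control; up- or down-regulation fitted.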
# [11] = read-out: CFLAR gene, CFLAR (gene 8837); assay: LTEA_HepaRG_CFLAR: Life Technologies and Expression Analysis (LTEA) Assay for CFLAR gene using HepaRG (AID 2283455); settings: mRNA level, 48 h; actives raise or lower the signal
# In short: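 Gain- or loss-of-signal changes in CFLAR transcript were fitted bidirectionally relative to 0.5% DMSO. Cells (HepaRG, duplicate wells) were dosed for 48 h across eight half-log concentrations topping at 100 uM; quantitation by TaqMan qRT-PCR.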
# [12] = read-out: Forkhead box O1 (FOXO1), FOXO1 (gene 2308); assay: LTEA_HepaRG_FOXO1: Life Technologies and Expression Analysis (LTEA) Assay for Forkhead box O1 (FOXO1) using HepaRG (AID 2283456); settings: mRNA level, 48 h; actives raise or lower the signal
# In short: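 Using one lot of HepaRG hepatic cells kept in 0.5% DMSO, the team applied test chemicals in duplicate, half-log dilutions from 100 uM, for 48 h. Expression, normalised to ACTB/GAPDH/POLR2A, was compared with vehicle in either direction.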
# [13] = CEETOX_H295R_TESTO: CeeTox H295R High-throughput Steroidogenesis Assay for Testosterone (TESTO) (AID 2283457); settings: actives raise or lower the signal
# In short: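 Steroidogenesis in H295R cells following OECD 456 with minor changes; 48 h exposure. Medium testosterone by HPLC-MS/MS, DMSO as baseline, with MTT viability run in parallel.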
# [14] = read-out: growth arrest and DNA damage 45 (GADD45A), GADD45A (gene 1647); assay: LTEA_HepaRG_GADD45A: Life Technologies and Expression Analysis (LTEA) Assay for growth arrest and DNA damage 45 (GADD45A) using HepaRG (AID 2283458); settings: mRNA level, 48 h; actives raise or lower the signal
# In short: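 GADD45A expression was measured by TaqMan qRT-PCR against three housekeeping genes (ACTB, GAPDH, POLR2A) after 48 h treatment of HepaRG cells. Eight-point half-log series up to 100 uM in 0.5% DMSO, run in duplicate.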
# [15] = read-out: Forkhead box O3 (FOXO3), FOXO3 (gene 2309); assay: LTEA_HepaRG_FOXO3: Life Technologies and Expression Analysis (LTEA) Assay for Forkhead box O3 (FOXO3) using HepaRG (AID 2283459); settings: mRNA level, 48 h; actives raise or lower the signal
# In short: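 Gene-expression endpoint: FOXO3 transcript level by qRT-PCR in HepaRG cultures treated 48 h with chemicals up to 100 uM (half-log, 0.5% DMSO vehicle).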
# [16] = read-out: ABC Transporter (ABCB1), ABCB1 (gene 5243); assay: LTEA_HepaRG_ABCB1: Life Technologies and Expression Analysis (LTEA) Assay for ABC Transporter (ABCB1) using HepaRG (AID 2283460); settings: mRNA level, 48 h; actives raise or lower the signal
# In short: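 Human liver HepaRG line treated 48 h with up to 100 uM compound (eight half-log points, 0.5% DMSO); ABCB1 mRNA change fitted bidirectionally against DMSO controls.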
# [17] = read-out: growth arrest and DNA damage 45 (GADD45B), GADD45B (gene 4616); assay: LTEA_HepaRG_GADD45B: Life Technologies and Expression Analysis (LTEA) Assay for growth arrest and DNA damage 45 (GADD45B) using HepaRG (AID 2283461); settings: mRNA level, 48 h; actives raise or lower the signal
# In short: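 Human HepaRG monolayers receive chemicals for 48 h at eight half-log concentrations, highest 100 uM, in 0.5% DMSO. Expression is measured by TaqMan qRT-PCR and normalized to ACTB, GAPDH and POLR2A.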
# [18] = read-out: ABC Transporter (ABCC3), ABCC3 (gene 8714); assay: LTEA_HepaRG_ABCC3: Life Technologies and Expression Analysis (LTEA) Assay for ABC Transporter (ABCC3) using HepaRG (AID 2283462); settings: mRNA level, 48 h; actives raise or lower the signal
# In short: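 Transcriptional change of ABCC3 in HepaRG after 48 h treatment, determined by qRT-PCR normalized to endogenous controls. Concentrations spanned eight half-log steps to 100 uM in 0.5% DMSO.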
# [19] = read-out: Cyclin D2 (CCND2), CCND2 (gene 894); assay: LTEA_HepaRG_CCND2: Life Technologies and Expression Analysis (LTEA) Assay for Cyclin D2 (CCND2) using HepaRG (AID 2283449); settings: mRNA level, 48 h; actives raise or lower the signal;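 also: CCND2 transcript measured by TaqMan qRT-PCR and normalised to three housekeeping genes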
# In short: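 In this HepaRG study, an eight-point concentration series (max 100 uM, 0.5% DMSO) is applied for 48 h. CCND2 mRNA change is derived by qRT-PCR normalised to ACTB, GAPDH and POLR2A.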
# [20] = read-out: Cytochrome P450 (CYP1A1), CYP1A1 (gene 1543); assay: LTEA_HepaRG_CYP1A1: Life Technologies and Expression Analysis (LTEA) Assay for Cytochrome P450 (CYP1A1) using HepaRG (AID 2283454); settings: mRNA level, 48 h; actives raise or lower the signal
# In short: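 Using HepaRG cultures with 0.5% DMSO as vehicle, eight-concentration exposures (max 100 uM) lasted 48 h. Transcript levels were measured by TaqMan qRT-PCR and normalized to ACTB, GAPDH and POLR2A.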
# Chain of Fatty acid synthase (Homo sapiens) (P49327 whole entry, looked up): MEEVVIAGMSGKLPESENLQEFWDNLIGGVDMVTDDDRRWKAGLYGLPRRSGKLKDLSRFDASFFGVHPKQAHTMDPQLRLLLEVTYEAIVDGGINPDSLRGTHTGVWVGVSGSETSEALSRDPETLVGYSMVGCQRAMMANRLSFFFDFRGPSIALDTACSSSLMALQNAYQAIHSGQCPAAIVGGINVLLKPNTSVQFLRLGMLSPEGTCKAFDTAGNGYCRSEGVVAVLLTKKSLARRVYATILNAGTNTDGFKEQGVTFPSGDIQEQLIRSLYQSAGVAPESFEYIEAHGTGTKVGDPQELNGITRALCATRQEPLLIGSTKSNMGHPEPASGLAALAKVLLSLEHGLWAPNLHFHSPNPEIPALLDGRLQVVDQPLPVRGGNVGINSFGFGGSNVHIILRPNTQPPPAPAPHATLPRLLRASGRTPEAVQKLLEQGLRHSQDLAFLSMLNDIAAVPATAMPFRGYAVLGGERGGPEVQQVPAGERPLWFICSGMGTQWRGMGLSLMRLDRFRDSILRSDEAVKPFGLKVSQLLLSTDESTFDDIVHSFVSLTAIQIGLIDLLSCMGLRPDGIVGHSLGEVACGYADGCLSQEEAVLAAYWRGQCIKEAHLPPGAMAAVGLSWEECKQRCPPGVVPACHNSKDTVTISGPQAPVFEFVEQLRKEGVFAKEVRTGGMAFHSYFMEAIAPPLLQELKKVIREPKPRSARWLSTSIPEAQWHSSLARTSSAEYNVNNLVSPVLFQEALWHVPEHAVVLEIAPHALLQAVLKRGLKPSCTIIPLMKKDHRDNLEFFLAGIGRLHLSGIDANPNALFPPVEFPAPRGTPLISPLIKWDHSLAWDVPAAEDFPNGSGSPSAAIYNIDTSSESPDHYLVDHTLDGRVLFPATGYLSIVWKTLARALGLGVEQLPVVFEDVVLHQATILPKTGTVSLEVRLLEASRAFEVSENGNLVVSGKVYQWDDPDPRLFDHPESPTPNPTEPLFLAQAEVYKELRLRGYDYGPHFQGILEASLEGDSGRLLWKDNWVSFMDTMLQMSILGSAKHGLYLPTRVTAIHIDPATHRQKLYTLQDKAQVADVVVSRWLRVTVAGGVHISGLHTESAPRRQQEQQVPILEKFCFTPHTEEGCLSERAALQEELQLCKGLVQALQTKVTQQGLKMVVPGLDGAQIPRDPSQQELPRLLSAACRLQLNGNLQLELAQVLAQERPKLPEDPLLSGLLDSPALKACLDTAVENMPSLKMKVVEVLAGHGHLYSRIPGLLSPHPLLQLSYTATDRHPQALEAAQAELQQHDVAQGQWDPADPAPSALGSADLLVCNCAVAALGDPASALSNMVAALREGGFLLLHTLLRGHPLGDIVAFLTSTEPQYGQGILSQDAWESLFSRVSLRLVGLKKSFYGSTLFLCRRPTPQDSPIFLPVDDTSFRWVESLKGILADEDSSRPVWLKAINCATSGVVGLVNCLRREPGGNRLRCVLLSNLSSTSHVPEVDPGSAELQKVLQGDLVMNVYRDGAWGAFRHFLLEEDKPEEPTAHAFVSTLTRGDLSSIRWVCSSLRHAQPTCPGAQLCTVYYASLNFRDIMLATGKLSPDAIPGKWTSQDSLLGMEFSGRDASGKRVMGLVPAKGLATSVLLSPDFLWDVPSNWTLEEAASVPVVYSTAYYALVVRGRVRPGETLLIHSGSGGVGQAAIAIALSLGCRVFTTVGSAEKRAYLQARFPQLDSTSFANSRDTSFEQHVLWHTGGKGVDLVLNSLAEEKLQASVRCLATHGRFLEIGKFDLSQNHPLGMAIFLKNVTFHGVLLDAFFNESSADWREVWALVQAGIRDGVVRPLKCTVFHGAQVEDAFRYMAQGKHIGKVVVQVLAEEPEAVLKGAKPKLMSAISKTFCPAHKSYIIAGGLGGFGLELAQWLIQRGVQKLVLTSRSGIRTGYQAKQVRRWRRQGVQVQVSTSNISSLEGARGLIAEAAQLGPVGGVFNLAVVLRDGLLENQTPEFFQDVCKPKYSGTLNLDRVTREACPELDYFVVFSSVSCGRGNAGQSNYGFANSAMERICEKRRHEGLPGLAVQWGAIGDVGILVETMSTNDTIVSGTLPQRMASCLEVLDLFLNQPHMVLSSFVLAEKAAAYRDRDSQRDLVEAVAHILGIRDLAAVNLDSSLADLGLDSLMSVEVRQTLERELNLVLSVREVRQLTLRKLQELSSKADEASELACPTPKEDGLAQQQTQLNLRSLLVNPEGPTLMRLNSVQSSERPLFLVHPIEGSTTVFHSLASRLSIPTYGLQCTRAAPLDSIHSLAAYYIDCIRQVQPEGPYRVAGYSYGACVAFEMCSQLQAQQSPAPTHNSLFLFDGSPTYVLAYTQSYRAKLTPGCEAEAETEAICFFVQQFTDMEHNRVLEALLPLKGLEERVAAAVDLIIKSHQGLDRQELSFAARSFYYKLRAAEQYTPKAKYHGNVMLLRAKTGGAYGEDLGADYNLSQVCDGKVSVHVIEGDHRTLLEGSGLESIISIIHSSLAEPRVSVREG
structure (smiles),measurement,setting,value
C=CCc1cc(S(=O)(=O)c2ccc(O)c(CC=C)c2)ccc1O,AC50,[1],0.673 µM (active)
same,outcome,[2],inactive
same,outcome,[3],inactive
same,AC50,[4],0.351 µM (active)
same,outcome,[5],inactive
same,AC50,[6],81.4 µM (active)
same,outcome,[7],inactive
same,AC50,[8],88.2 µM (active)
same,AC50,[9],71.6 µM (active)
same,AC50,[10],76.9 µM (active)
same,outcome,[11],inactive
same,AC50,[12],79.6 µM (active)
same,outcome,[13],inactive
same,outcome,[14],inactive
same,AC50,[15],84.9 µM (active)
same,AC50,[16],89.1 µM (active)
same,outcome,[17],inactive
same,outcome,[18],inactive
CCCCCCCCN(C)C,outcome,[1],inactive
same,outcome,[4],inactive
same,outcome,[5],inactive
same,outcome,[6],inactive
same,outcome,[19],inactive
same,outcome,[7],inactive
same,outcome,[8],inactive
same,outcome,[9],inactive
same,outcome,[10],inactive
same,outcome,[11],inactive
same,outcome,[12],inactive
same,outcome,[14],inactive
same,outcome,[15],inactive
same,outcome,[16],inactive
same,outcome,[17],inactive
same,outcome,[18],inactive
CC[C@H](C)C(=O)O[C@H]1C[C@H](O)C=C2C=C[C@H](C)[C@H](CC[C@@H](O)C[C@@H](O)CC(=O)O)[C@H]21,AC50,[1],2.7 µM (active)
same,outcome,[2],inactive
same,outcome,[3],inactive
same,AC50,[4],0.949 µM (active)
same,outcome,[5],inactive
same,outcome,[19],inactive
same,outcome,[7],inactive
same,outcome,[8],inactive
same,outcome,[9],inactive
same,outcome,[10],inactive
same,outcome,[11],inactive
same,outcome,[12],inactive
same,outcome,[14],inactive
same,outcome,[15],inactive
same,outcome,[16],inactive
same,outcome,[17],inactive
same,outcome,[18],inactive
c1ccc2ncccc2c1,outcome,[5],inactive
same,outcome,[6],inactive
same,outcome,[19],inactive
same,outcome,[7],inactive
same,outcome,[8],inactive
same,outcome,[9],inactive
same,outcome,[10],inactive
same,outcome,[11],inactive
same,outcome,[12],inactive
same,outcome,[14],inactive
same,outcome,[15],inactive
same,outcome,[16],inactive
same,outcome,[17],inactive
same,outcome,[18],inactive
C[C@]12C=CC(=O)C=C1CC[C@H]1[C@@H]3C[C@@H](O)[C@](O)(C(=O)CO)[C@@]3(C)C[C@H](O)[C@@]12F,AC50,[1],11.2 µM (active)
same,outcome,[4],inactive
same,outcome,[5],inactive
same,outcome,[19],inactive
same,outcome,[7],inactive
same,outcome,[8],inactive
same,outcome,[9],inactive
same,outcome,[10],inactive
same,outcome,[11],inactive
same,outcome,[12],inactive
same,outcome,[14],inactive
same,outcome,[15],inactive
same,outcome,[16],inactive
same,outcome,[17],inactive
same,outcome,[18],inactive
CC(C)CC(C)O (stereo unspecified),outcome,[5],inactive
same,outcome,[6],inactive
same,outcome,[19],inactive
same,outcome,[7],inactive
same,outcome,[8],inactive
same,outcome,[9],inactive
same,outcome,[10],inactive
same,AC50,[20],50 µM (active)
same,outcome,[11],inactive
same,outcome,[12],inactive
same,outcome,[14],inactive
same,outcome,[15],inactive
same,outcome,[16],inactive
same,outcome,[17],inactive
same,outcome,[18],inactive
Cc1ncc([C@@H](CCCCCCc2ccc3c(n2)NCCC3)CC(=O)O)cn1,outcome,[3],inactive
same,AC50,[4],12.5 µM (active)
same,outcome,[5],inactive
same,outcome,[19],inactive
same,outcome,[7],inactive
same,outcome,[8],inactive
same,outcome,[9],inactive
same,outcome,[10],inactive
same,AC50,[20],50 µM (active)
same,outcome,[11],inactive
same,outcome,[12],inactive
same,outcome,[14],inactive
same,outcome,[15],inactive
same,outcome,[16],inactive
same,outcome,[17],inactive
same,outcome,[18],inactive
